Screening data deposited in PubChem by National Center for Advancing Translational Sciences (NCATS).
The list is not random: actives were taken first. Their share in the collection is about 7.5%.
NPC1 prom act: NPC1 promoter activation; Huh7 NPC1 promoter luciferase reporter, 24 h; 2.4% of 320,000 active; Potency, µM (series often up to 9.22 µM), inactives show top-dose activation, hits mostly activators; AID 485313; further: % of control where 0% means no effect; nearly all actives have a fitted effect of over 60% in size
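Compounds in DMSO were transferred onto Huh7 NPC1-luciferase reporter cells pre-incubated 2 h; after 24 h at 37 °C, Amplite reagent was dispensed and luminescence recorded 10 min later.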
SMN2 splice enh: enhancers of SMN2 splice variant expression | HEK293 SMN2-luciferase splicing reporter, luminescence, 30-36 h | Potency, µM (doses to about 46.1 µM), inactives show at the top dose activity change, positive = activation, usual class: activators | 2.8% of 210,000 active; further: % of control where 0% means no effect; nearly all actives have a fitted effect of over 55% in size
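qHTS luciferase splicing reporter: luminescence rises when SMN2 exon 7 is included in transfected HEK293 cells. Compound exposure lasted 30-36 h at 37C, with 4.5 mM final sodium butyrate as control, followed by a ONE-Glo read.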
Rab9 promoter act: Rab9 promoter activation; Potency, µM (doses to about 9.22 µM), without a hit: at the highest dose activation, negative = inhibition, actives largely listed as activators; 2.8% of 320,000 active; Huh7 Rab9 promoter-luciferase reporter, luminescence, 24 h; further: % of control where 0% means no effect; nearly all actives have a fitted effect of over 60% in size
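Using Huh7 cells stably transfected with Rab9 promoter–luciferase, compounds were incubated 24 h at 37 °C, 5% CO2; luciferase luminescence was read 10 min after reagent addition.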
ELG1 genotox: genotoxicity induction in ELG1-luciferase HEK293T cells; HEK293T ELG1-luciferase reporter, luminescence, 16 h; Potency, µM (doses to about 46 µM), without a hit: top-dose activity change, positive = activation, actives largely listed as activators; 1.3% of 330,000 active; further: % of control where 0% means no effect; nearly all actives have a fitted effect of over 60% in size
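Reporter readout depends on ELG1 protein level, which increases with genetic stress. After 16 hr compound exposure at 37 °C, luciferase activity was quantified using ONE-Glo.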
FLuc counter: inhibits or activates purified firefly luciferase, miR-21 counter-screen. P08659. purified FLuc, Km substrates, luminescence inhibition. Potency, µM (series often up to 57.5 µM), for the others: at the highest dose activity change, negative = inhibition, hits mostly inhibitors. 6.9% of 360,000 active. AID 588342;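 further: plate controls were vehicle for no effect and reference inhibitor for full effect; nearly all actives have a fitted effect of over 55% in size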
Target sequence (P08659 whole entry, looked up): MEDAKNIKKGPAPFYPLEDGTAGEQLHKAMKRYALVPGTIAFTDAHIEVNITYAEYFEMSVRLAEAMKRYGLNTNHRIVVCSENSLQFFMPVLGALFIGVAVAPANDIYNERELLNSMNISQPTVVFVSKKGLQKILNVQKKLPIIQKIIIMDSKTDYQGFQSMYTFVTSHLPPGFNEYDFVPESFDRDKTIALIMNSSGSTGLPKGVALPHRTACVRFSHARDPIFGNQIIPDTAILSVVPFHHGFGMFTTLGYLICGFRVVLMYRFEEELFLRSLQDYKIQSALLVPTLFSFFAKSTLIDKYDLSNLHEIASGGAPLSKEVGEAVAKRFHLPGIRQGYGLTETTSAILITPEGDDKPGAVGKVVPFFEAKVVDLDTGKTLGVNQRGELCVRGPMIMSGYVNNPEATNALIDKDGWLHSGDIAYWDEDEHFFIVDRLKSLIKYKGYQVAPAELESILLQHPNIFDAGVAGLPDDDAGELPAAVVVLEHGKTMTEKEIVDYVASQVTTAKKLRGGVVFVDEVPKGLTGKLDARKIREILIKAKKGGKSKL
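Biochemical qHTS of compounds, final roughly 60 µM downward over six points, against 10 nM purified firefly luciferase using Km concentrations of substrates (10 uM D-luciferin, 10 uM ATP) in Tris acetate pH 7.5 buffer; luminescence output.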
Active calls of the source: *; ? = inconclusive; . = not tested or not shown. The call rests on the fitted dose curve; in most records, active means well fitted curve in the direction sought with a large enough effect; inconclusive means small, poorly fitted or top-dose-only effect, or another doubt; inactive means no such curve, though single readings can be large; an effect the other way counts as inactive or inconclusive. Potency means the concentration at half of the fitted maximal effect.

SMILES	NPC1 prom act	SMN2 splice enh	Rab9 promoter act	ELG1 genotox	FLuc counter
O=C(CCS(=O)(=O)c1ccc(Cl)cc1)Nc1ccc(F)cc1	2%	.	1%	2%	-1%
COC(=O)c1ccc(N=Nc2ccccc2)cc1	14%	20%	?	2%	5.4µM*
O=C(COc1ccccc1Br)NCc1ccco1	1%	4%	3%	8%	?
COc1ccc(SCCN2CC[C@@H](C)CCC2=O)cc1	15%	.	18%	7%	?
O=C(NC(=S)Nc1ccccc1Br)c1ccc2c(c1)OCO2	?	.	11%	?	9.5µM*
O=C(c1ccc(F)cc1)n1nc(-c2cccnc2)nc1NCc1ccccc1	.	13%	.	.	-3%
CCCOc1ccc(/C=N/O)cc1	11%	-2%	18%	-2%	?
CCOc1ccc(OCCC(=O)OCC(=O)Nc2ccc3c(c2)OCO3)cc1	-1%	.	1%	3%	24µM*
CCOc1ccc(-c2cccc(NC(=O)c3ccco3)c2)nn1	1%	.	-4%	-3%	21µM*
CCc1ccc(C(=O)/C=C/Nc2ccc(S(=O)(=O)Nc3onc(C)c3C)cc2)cc1	20%	7%	?	13%	11µM*
CC(=O)Oc1ccc(/C=N/NC(=O)c2ccc(N(C)S(=O)(=O)c3ccccc3)cc2)cc1	-3%	.	-2%	-5%	15µM*
CCOC(=O)N1C(=O)[C@@](c2ccc(Cl)cc2)(C(C)C)N1C(=O)OCC	-4%	.	-3%	-8%	3%
COc1cccc(C2=Nc3cccc4cccc(c34)N2)c1	?	1%	18%	2%	12µM*
Cc1cccc(C)c1NC(=O)c1oc2ccc3c(c2c1C)C(=O)CC(C)(C)O3	.	.	.	.	-13%
O=C(NC1=NCCS1)c1ccc(Cl)cc1	1.6µM*	.	2µM*	10µM*	11µM*
Cc1cc(C(=O)O)ccc1-c1ccc(/C=C2\SC(=O)N(CC(=O)Nc3ccc4c(c3)OCO4)C2=O)o1	-3%	.	-2%	0%	?
O=C(COc1cccnc1[N+](=O)[O-])Nc1ccc2c(c1)OC(F)(F)O2	-2%	-22%	-4%	1%	-1%
COc1ccc(-n2nnc3c(SCC(=O)NCC4CCCO4)ncnc32)cc1 (stereo not given)	-4%	0%	-2%	2%	11µM*
O=[N+]([O-])c1ccccc1-c1ccc(C(=S)N2CCCC2)o1	?	11µM*	2.8µM*	-6%	21µM*
NNC(=O)C(Cc1ccc(O)cc1)N1Cc2ccccc2C1=O (stereo not given)	2%	.	0%	-3%	-1%
Cc1cnc(C(=O)OCC(=O)NC23CC4CC(CC(C4)C2)C3)cn1	-2%	8%	1%	2%	-3%
O=C(CCCN1C(=O)/C(=C\c2ccccc2)SC1=S)Nc1cccc(C(=O)O)c1	2%	.	3%	0%	?
Cc1ccc(-c2nc3cc(C(C)C)ccc3o2)cc1NC(=O)c1cc([N+](=O)[O-])ccc1N1CCOCC1	.	-46%	.	.	1.3µM*
CC#CC(=O)N1CCC(CO)(CCc2ccccc2)CC1	-1%	.	16%	4%	?
COc1cc(OC)c(C(=O)Nc2cccc3ccccc23)cc1OC	10%	.	1%	0%	19µM*
SMILES	NPC1 prom act	SMN2 splice enh	Rab9 promoter act	ELG1 genotox	FLuc counter
C=CCNc1oc(/C=C/c2ccccc2)nc1C#N	2.5µM*	11µM*	2.2µM*	?	4.8µM*
C=CCn1c(SCC(=O)NCC2CCCO2)nc2scc(-c3ccc(OC)cc3)c2c1=O (stereo not given)	-5%	.	-3%	-3%	4%
COCCNc1ncnc2c1cnn2-c1ccc(Cl)cc1	1.8µM*	.	1.8µM*	.	7.6µM*
O=C1c2ccccc2C(=O)N1c1cccc(-c2csc(Nc3ccc4c(c3)OCO4)n2)c1	18%	?	29%	16%	2.1µM*
Cc1ccccc1-c1n[nH]c(=S)n1/N=C/c1c(C)nn(-c2ccccc2)c1C	-2%	14µM*	0%	-9%	1%
CSc1nc(-c2ccc(Cl)cc2)nn1C(=O)c1ccccc1	25%	.	?	17%	11µM*
